Bioassay records (PubChem BioAssay)
Most compounds without a hit are left out; they make up all but 0.55% or so of the library.
pAkt inh – blocks phosphorylation of Akt; AID 651550; Neuro2A IGF-stimulated pAkt S473 HTRF, 20 min; stronger effect = lower value; activity change, % for hits at 50 µM; 0.32% of 360,000 active; in the data active means activity change below about -80%; inconclusive means mostly about -51% to -80%; further: on the % scale 0 is the no-effect control and ±100 the full control effect
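Neuro2A cells in DMEM with 0.5% FBS, overnight at 37 deg C, given compound at single 50 µM final, then IGF (6 nM final) for 20 min at 37 deg C. Lysed; phospho-Akt Ser473 by HTRF after 24 h, 665/615 ratio.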
TCR act – T cell receptor activation; AID 504894; Potency, µM (series often up to 9.22 µM), for inactives: at the top dose activation of IL-2 secretion, most hits filed as activators; 330,000 tested, under 10 active; primary human leukocytes, anti-CD3, IL-2 HTRF, 48 h; further: % of control where 0% means no effect
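Human primary leukocytes + a-CD3 beads + cpd, 48 hr; IL-2 in supernatant by HTRF (ex 320nm / em 665nm). No co-stimulatory signal supplied.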
GRP78 ERSR act – inducers of ER stress response in human glioma cells; U87-MG GRP78 promoter luciferase reporter, 16 h; Potency, µM, for the others: at the highest dose activation, actives largely listed as activators; 0.02% of 420,000 active; further: potency means the concentration at half of the fitted maximal effect; series mostly up to about 76 µM; % of control where 0% means no effect; nearly all actives have a fitted effect of over 35% in size
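ERSR induction read as luciferase luminescence (Bright-Glo, 10 min at room temperature) in stably transfected human U87-MG glioma cells exposed to compounds for 16 h, using GRP78 as sensor.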
TSHR antagonist – antagonists of human thyroid stimulating hormone receptor; 0.2% of 330,000 active; P16473; TSHR-expressing cells, TSH-stimulated cAMP HTRF, 2 h; stronger effect = lower value; AID 504810; activity change, negative = inhibition, % at 11.5 µM;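 active means activity change below a set negative limit, meaning inhibition stronger than a set level, cut at about -70% in these data; inconclusive means activity change between two set negative limits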; further: on the % scale 0 is the no-effect control and ±100 the full control effect
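Freshly harvested TSHR cells receive pin-tooled compound, then EC80 TSH at 4nM final. After 2 hours at 37 deg C, antibody in lysis buffer and cAMP-d2 are added; 30 minutes at ambient temperature precede the HTRF read.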
RGS4 inhibitor – blocks human RGS4-accelerated GTP hydrolysis; P49798; Potency, µM (series often up to 114 µM), inactives show top-dose activity change, negative = inhibition, actives largely listed as inhibitors; AID 504845; 0.039% of 390,000 active; Transcreener GDP fluorescence polarization, RGS4-accelerated GTP hydrolysis; further: potency means the concentration at half of the fitted maximal effect; on the % scale 0 is the no-effect control and ±100 the full control effect; nearly all actives have a fitted effect of over 75% in size
Target sequence (P49798 whole entry, looked up): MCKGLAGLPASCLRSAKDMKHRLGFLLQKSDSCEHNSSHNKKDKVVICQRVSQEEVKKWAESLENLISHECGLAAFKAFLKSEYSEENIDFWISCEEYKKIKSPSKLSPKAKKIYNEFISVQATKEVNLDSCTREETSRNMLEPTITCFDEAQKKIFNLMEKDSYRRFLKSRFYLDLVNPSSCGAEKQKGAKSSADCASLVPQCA
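MLSMR compounds (23 nl, pin-transferred) preincubated 10 min at room temperature with a 500nM (2x) first reagent, then RGS4 at 900nM (2x) plus Transcreener GDP mix added; fluorescence polarization (620/688 nm) read before and after 90 min at 30 °C.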
LDHA block – LDHA (human) enzyme inhibition. 0.15% of 480,000 active. purified LDHA, NADH/diaphorase-resazurin fluorescence; stronger effect = lower value. activity change, % (values are at about 110 or 230 µM). AID 1347041; in the data active means activity change below about -30%; inconclusive means mostly about -25% to -30%;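 further: plate controls were DMSO wells for no effect and wells without enzyme for full effect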
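Remaining NADH was detected by diaphorase (0.133 mg/mL) converting 37 µM resazurin to fluorescent resorufin, read at 0 and 20 minutes. The preceding 5-minute room-temperature reaction used 2 nM LDHA, 0.2 mM sodium pyruvate and 0.06 mM NADH at pH 7.4.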
* = called active by the depositor; i = inactive; ? = inconclusive; / = not tested or not shown; [ ] = dose if it differs, or a comment. Unless noted, the call rests on the fitted dose curve; in most records, active means well fitted curve in the direction sought with a large enough effect; inconclusive means small, poorly fitted or top-dose-only effect, or another doubt; inactive means no such curve, though single readings can be large; an effect the other way counts as inactive or inconclusive.

SMILES	pAkt inh	TCR act	GRP78 ERSR act	TSHR antagonist	RGS4 inhibitor	LDHA block
CN(C)c1cccc(N=C2C=C(N3CCOCC3)CC(C)(C)C2)c1	i	-7%	-4%	-15	-49%	-31*
O=C(Nc1ccc2nc3n(c(=O)c2c1)CCCCC3)C(=O)N1CCN(c2ccccc2F)CC1	i	8%	-2%	-122*	-4%[11.4 µM]	-1
Cc1ccc2cc(C(=O)NCC3CCN(C(C)C)C3)[nH]c2c1 (stereo not given)	/	/	/	/	/	7
COc1ccc(C(C(=O)NC2CCCC2)N(C(=O)c2ccco2)c2ccc3c(c2)OCO3)cc1OC (stereo not given)	-109%*	6%	-2%	14	-10%	-3
CCc1c(C)sc(NC(=O)C(F)(F)F)c1C#N	/	/	/	/	/	2
COC(=O)c1ccccc1OCCOc1ccccc1C(=O)OC	i	2%	-3%	-6	23%	-2
CSCCC(NC(=O)c1cc(C)oc1C)C(=O)O (stereo not given)	/	5%	-3%	-8	-12%	0
COc1cccc(OCc2nc3ncc(Br)cc3[nH]2)c1	-97%*	-2%	-1%	-7	-11%	-8
Brc1ccc2[nH]c3c(N4CCc5ccccc5C4)ncnc3c2c1	i	2%	-7%	-77*	?	-3
O=C(Nc1nnc(-c2cccs2)o1)c1cccc(F)c1	i	1%	-3%	/	13%	1
CCN(CC)CCCC(C)NCC1CC2C=CC1C2 (stereo not given)	/	/	/	/	/	-12
Fc1cc(F)c(C2SCCN2C(=S)Nc2cccc(C(F)(F)F)c2)c(F)c1 (stereo not given)	i	1%	5%	-72*	11%	-11
Cc1nc(SCc2cccc(Oc3ccccc3)c2)n[nH]1	-112%*	-3%	3%	-15	-18%	-11
CCn1nnnc1SCC(=O)c1ccc2c(c1)OCCO2	-104%*	1%	1%	-1	3%	-3
COc1ccc(C2=C(Nc3ccc(F)cc3)c3ccccc3C2=O)cc1	-137%*	-6%	-3%	-11	5%	-8
Cc1ccc(NCc2ccccc2O)cc1	i	-1%	10%	-3	-12%	2
COC(=O)COc1cc(OCC(=O)OC)c2c(-c3ccccc3)cc(=O)oc2c1	i	-1%	5%	2	12%	-3
COCC(=O)N1CCN(c2oc(-c3cccc(C)c3)nc2S(=O)(=O)c2ccc(F)cc2)CC1	/	/	/	/	/	2
NS(=O)(=O)c1cc(Br)c2c(c1)S(=O)(=O)NCN2	i	/	-3%	/	/	-37*
CCCN1C(=O)c2ccccc2NC1c1ccc(OC)c(COc2ccc([N+](=O)[O-])c(C)c2)c1 (stereo not given)	/	/	-1%	/	8%	-59*
COc1ccc(/C(O)=C2/C(=O)C(=O)N(Cc3cccnc3)C2c2ccco2)cc1OC (stereo not given)	i	-8%	-2%	6	-3%	4
CC(=O)N(c1ccccc1C)C1CCCC1	i	-2%[46.1 µM]	-4%	0	0%	-3
O=C(Nc1nnc(S(=O)(=O)N2CCCC2)s1)c1ccccc1F	i	1%	-3%	-103*	-3%	-7
COc1ccc(NC(=O)CCS(=O)(=O)c2cccc3nonc23)cc1	i	-22%	5%	4	4%	-2
COc1cccc(C2CC(=O)Nc3nc(N)sc32)c1OC(C)C (stereo not given)	/	/	/	/	/	142
SMILES	pAkt inh	TCR act	GRP78 ERSR act	TSHR antagonist	RGS4 inhibitor	LDHA block
Cc1ccc(NC(=O)CN(C)c2ccc(S(=O)(=O)N3CCN(C)CC3)cn2)cc1	-102%*	1%	-4%	2	7%	-5
CC1=C(C(=O)OCC2CCCO2)C(c2ccccc2)C2=C(CCCC2=O)N1 (stereo not given)	i	4%	-3%	-2	6%	-7
c1ccc2[nH]c(SCc3cn4cccnc4n3)nc2c1	i	8%[46.1 µM]	-3%	1	-26%	-4
CCOC(=O)c1c(C)nc2sc3c(c2c1-c1ccc(OC)cc1)NC(c1ccccc1)NC3=O (stereo not given)	i	3%	-1%	20	2%	-4
COc1ccc(Cn2c(SCc3ccc(C(=O)NCc4ccccc4F)cc3)nc3cccnc32)cc1	/	/	-5%	/	0%	-1
O=C(O)C(c1ccccc1)N1C(=O)/C(=C\c2ccc(-c3ccc(Br)cc3)o2)SC1=S (stereo not given)	i	-3%	0%	-21	?	-2
CC(C)C(NC(=O)OC(C)(C)C)C(=O)N1CCCC1C(=O)NC(Cc1ccccc1)C(N)=O (stereo not given)	-112%*	-5%	10%	4	17%	2
COc1ccccc1N(CCC#N)C(=O)Cn1nc(C(=O)O)c2ccccc2c1=O	/	/	/	/	/	-5
O=C(NCCC1=CCCCC1)C(=O)NCC1OCCCN1S(=O)(=O)c1cc(F)ccc1F (stereo not given)	i	2%	-2%	-96*	13%[11.4 µM]	-3
CCCCNc1cnn(-c2ccccc2)c(=O)c1Cl	i	2%	6%	10	8%	-8
C=C1CCC2C(C)(C)[C@@H](O)CC[C@@]2(C)[C@@H]1COc1ccc2ccc(=O)oc2c1 (stereo not given in full)	i	-3%	14%	-76*	5%	4
Cc1onc(-c2c(F)cccc2Cl)c1C(=O)NCc1ccccn1	-109%*	-3%	-1%	2	-9%	-8
Nc1nnc(CC(=O)N/N=C/c2cc([N+](=O)[O-])cc(Br)c2O)s1	i	0%	-4%	7	?	-86*
Cc1cc(C)c2nc(SCC(=O)NC(N)=O)cc(C)c2c1	/	/	/	/	/	-34*
COc1cccc(OCc2cc(C3C(C#N)=C(N)Oc4n[nH]c(C)c43)ccc2OC)c1 (stereo not given)	/	/	/	/	/	-7
COCCNC(=O)CCn1c(=O)oc2ccccc21	-109%*	2%	12%	-2	-14%	-1
COc1ccc(Cn2nnnc2C(c2ccccn2)N2CCN(c3cc(Cl)ccc3C)CC2)cc1 (stereo not given)	i	8%	-3%	-93*	-5%	-2
COc1ccc(NC(=O)Cc2c[nH]c3ccccc23)cc1S(=O)(=O)N1CCCCC1	i	-2%[46.1 µM]	-2%	-75*	-23%	-3
N#Cc1cnc2sc3ccccc3n2c1=N	-118%*	4%	-4%	-9	-4%	-10
COC(=O)C(C)Oc1cc(OC(C)C(=O)OC)c2c(-c3ccccc3)cc(=O)oc2c1 (stereo not given)	i	-2%	32µM*	-13	3%	0
O=C(CC1C(=O)NCCN1Cc1cccc(F)c1F)NCCCC1CCCC1 (stereo not given)	i	1%	-5%	-82*	-19%	2
Cc1noc(NS(=O)(=O)c2ccc(NC(=O)CC34CC5CC(CC(Br)(C5)C3)C4)cc2)c1C	i	3%	-5%	-2	-3%	-46*
O=c1[nH]c(=O)n(Cc2ccccc2)c2nc(-c3ccco3)cc(C(F)(F)F)c12	-110%*	-1%	0%	-5	8%	-5
CC1CCCN(CC2CCCCCN2)C1 (stereo not given)	/	/	/	/	/	3
O=C(/C=C/c1ccccc1)Nc1ccc2c(c1)C(=O)NC2=O	i	4%	1%	-7	-19%	-1
COc1ccc(NC(=O)Cn2cnc3sc(C)c(S(=O)(=O)N4CCOCC4)c3c2=O)cc1Cl	i	12%	2%	1	-19%	-6
